Laboratory results: PubChem BioAssay (NCI)
About 83,000 compounds went through this panel and 20% of them were active in at least one assay; those are over-represented in the sample as a whole.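 Growth was measured after 48 h exposure to one concentration of compound in 96-well plates. Values under 10 count as active.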 The source made the active and inactive calls.

tested on: A549/ATCC NSCLC; test: NCI-60 one-dose screen, 48 h (100 = growth as untreated, 0 = no growth, -100 = all killed); conditions: 10 µM unless noted
Experimental: Growth inhibition of the A549/ATCC human Non-Small Cell Lung tumor cell line is measured as a screen for anti-cancer activity. Cells are grown in 96 well plates and exposed to the test compound for 48 hours. Compounds are tested at a single concentration, which is 10^-5 M for most compounds. The reported endpoint is percent growth (GI% or GIPRCNT), where numbers from 0 - 100% represent growth inhibition, and numbers from -100% - 0 represent cell death. For example, a value of 40 represents 60% growth inhibition. A value of 0 means no net growth occurred over the course of the experiment. A value of -40 indicates 40% of cells at the beginning of the experiment died by the end of the experiment. A value of -100 means all cells are dead at the end of the experiment.
NCI-60 Human Tumor Cell Lines Screen was performed using the standard one-dose NCI protocol, which is described in more detail at https://dtp.cancer.gov/discovery_development/nci-60/default.htm.
Compounds with GIPRCNT values below 10 were considered active. Activity score was based on GIPRCNT using the following formula: […]
Score is 0 for GIPRCNT values of 100 or above, 50 for GIPRCNT values of 0, and 100 for GIPRCNT values of -100.

SMILES	growth
Cn1c(=O)c2c(nc(N3CCCC3)n2C)n(C)c1=O	85.6% (inactive)
N#Cc1cnc2cc(OC[C@@H](O)CO)c(NC(=O)CC3CSSC3)cc2c1Nc1ccc(OCc2cccc(F)c2)c(Cl)c1	-61.8% (active)
CCN1CCN(C(=O)[C@@]2(C)CC[C@]3(C)CC[C@]4(C)C(=CC(=O)[C@@H]5[C@@]6(C)CC[C@H](OC7C[C@@H](O)[C@@H](O)C(C)O7)C(C)(C)[C@@H]6CC[C@]54C)[C@@H]3C2)CC1 (stereo not given in full)	12.5% (inactive)
C=C(C)[C@@H]1CC[C@]2(C=O)CC[C@]3(C)[C@H](CC[C@@H]4[C@@]5(C)C/C(=C/c6cccnc6)C(=O)C(C)(C)[C@@H]5CC[C@]43C)[C@@H]12	57.1% (inactive)
OCC12CCCC(CO)(COC1)C2O (stereo not given)	101% (inactive)
CCNCCCn1c2c(c3ccc([N+](=O)[O-])cc3c1=O)C(=O)c1cc(OC)cnc1-2	-81.8% (active)
O=C1C(=O)c2ccccc2C(O)=C1CCCc1ccc(C2CCCCC2)cc1	21.1% (inactive)
C=C1C(=O)O[C@H]2[C@H]1CC/C(COC(=O)NCc1cc3ccccc3[nH]1)=C\CC[C@@]1(C)O[C@@H]21	77.4% (inactive)
O=C1c2cc3c(cc2-c2c1c1ccc(Cl)cc1c(=O)n2C[C@H](O)[C@@H](O)[C@H](O)CO)OCO3	-75.8% (active)
Cc1cc2nc3c4cc(O)ccc4n(CCN(C)C)c3nc2cc1C	-32.7% (active)
Cc1cc(C)c(NC(=O)c2sc3nc4c(cc3c2N)CCCC4)c(C)c1	50.1% (inactive)
CC1(n2nnnc2N2CCCN(c3ncccc3N)CC2)CCC1	107% (inactive)
NC1=NN=C2N(N)C(=O)c3cnn(-c4ccccc4)c3N2c2nc(-c3ccccc3)cc(-c3ccccc3)c21	100% (inactive)
COC(=O)[C@]12CC[C@@H](C)[C@H](C)[C@@H]1C1=CC(=O)[C@@H]3[C@@]4(C)C[C@@H](O)[C@H](O)[C@@]5(C)COC(=C45)C[C@@]3(C)[C@]1(C)CC2	41.6% (inactive)
Cc1cc(N2CCCCC2)nc(N(CCNc2ccnc3cc(Cl)ccc23)Cc2ccco2)n1	36.6% (inactive)
O=C(c1ccccc1)C(CN1CCOCC1)c1ccccc1 (stereo not given)	95.3% (inactive)
Nc1nc(N)c2nc3c(nc2n1)CCCCCCCCCC3	20.4% (inactive)
CC(C)=CCC[C@](C)(O)[C@H]1CC[C@]2(C)[C@@H]1CC[C@@H]1[C@@]3(C)C/C(=C/c4ccc(Br)cc4)C(=O)C(C)(C)[C@@H]3CC[C@]12C	76.6% (inactive)
Cn1cnc2c1c(=O)n(CCC(=O)Nc1ccc(F)cc1)c(=O)n2C	89.1% (inactive)
Cc1cc(N(CCCNc2ccnc3cc(Cl)ccc23)Cc2ccco2)nc(N2CCOCC2)n1	83.1% (inactive)

SMILES	growth
c1ccc2[nH]c(-c3cc(-c4ccc5c(c4)OCO5)n[nH]3)nc2c1	58.8% (inactive)
CCOc1ccc(NC(=O)c2ccoc2COc2ccccc2)cc1	103% (inactive)
O=P(O)(c1ccccc1)c1ccccc1I	71.2% (inactive)
O=C1/C(=C\c2ccco2)SC(=S)N1CCc1ccc(O)cc1	99.7% (inactive)
Fc1ccc(Nc2ccc3c(OCCCN4CCOCC4)cccc3n2)cc1F	75.4% (inactive)
COc1cc(-c2cc(-c3nc4cc(Cl)c(Cl)cc4[nH]3)[nH]n2)cc(OC)c1OC	69.5% (inactive)
COc1cccc(NC(=O)c2sc3nc4c(cc3c2N)C(=O)CCC4)c1	22.5% (inactive)
Nc1nc2c3ccncc3cc(-c3cccc(Cl)c3)c2c2cnccc12	28.3% (inactive)
C#CCN=C[C@]12CC[C@@H](C(=C)C)[C@@H]1[C@H]1CC[C@@H]3[C@@]4(C)CCC(=O)C(C)(C)[C@@H]4CC[C@@]3(C)[C@]1(C)CC2	46.1% (inactive)
CNC(=O)c1cc(Oc2ccc3nc(NC(=O)Nc4ccc(Cl)cc4)sc3c2)ccn1	44.1% (inactive)
N=c1ccc2nc3c(cc(N)c4ccccc43)oc-2c1	-44% (active)
C=C(C)[C@@H]1CC[C@]2(CN)CC[C@]3(C)[C@H](CC[C@@H]4[C@@]5(C)CCC(=O)NC(C)(C)[C@@H]5CC[C@]43C)[C@@H]12	59.3% (inactive)
COc1ccc(C2CC(=O)c3c(nc4ccc(Cl)cc4c3N)C2)cc1 (stereo not given)	106% (inactive)
O=C1CCC/C=C\C[C@H]2C=C(Cl)C(=O)/C2=C/C[C@H](CCCCC(F)(F)F)OC(=O)CCC/C=C\C[C@H]2C=C(Cl)C(=O)/C2=C/C[C@H](CCCCC(F)(F)F)O1	-44.5% [7.5 µM] (active)
COc1cc(-c2c(C#N)c(-c3cccs3)nc3c2c(-c2ccccc2)nn3-c2ccccc2)ccc1O	58.3% (inactive)
Cn1cc(-c2csc(-c3c[nH]c4ccc(F)cc34)n2)c2cccnc21	46.5% (inactive)
Cc1nc([P+](c2ccccc2)(c2ccccc2)c2ccccc2)c(Sc2sc(-c3ccccc3)nc2[P+](c2ccccc2)(c2ccccc2)c2ccccc2)o1	11.5% (inactive)
CC(=O)c1c(C)[nH]c(-c2nc3ccc(N4CCN(C)CC4)cc3[nH]2)c1-c1ccc2c(c1)OCCO2	44% (inactive)
Cc1cc(N2CCCCC2)nc(N(CCCNc2ccnc3cc(Cl)ccc23)Cc2ccco2)n1	18.4% (inactive)
O=C1c2cccc3cccc(c23)C(=O)N1CC#Cc1ccc2c3c(cccc13)C(=O)N(CCN1CCNCC1)C2=O	109% (inactive)
